Laboratory results from PubChem BioAssay AID1159580 (chemical genetic matrix, 2015).
Several values for one entry are separate records, joined by “and”; a condition that tells them apart may be missing. Equal values may be shown once. Screen size: about 5,500 compounds; about 2,000 (36%) were called active. About 18% were inconclusive and are not listed. No stated cut-off is given here; in the data, active means normalized growth mostly below about 0.91 (no sharp cut-off); inconclusive means no clear call, values can overlap the other calls; inactive means mostly above about 0.92. Some of the results follow.

Test: chemical genetic growth profiling, strain panel (AID 1159580);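 further: tested at 20 µM; growth read once vehicle control cultures reached saturation at 30 °C; 1 = growth at the plate median or of vehicle wells; lower values mean less growth of the strain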
Conditions: growth OD
[1] = S. cerevisiae deletion strains, locus YAL013W, strain DEP1, hits give low values
[2] = S. cerevisiae deletion strains, locus YBR021W, strain FUR4, hits give low values
[3] = S. cerevisiae deletion strains, locus YBR229C, strain ROT2, hits give low values
[4] = S. cerevisiae deletion strains, locus YCL029C, strain bik1, hits give low values
[5] = S. cerevisiae deletion strains, locus YDL035C, strain GPR1, hits give low values
[6] = S. cerevisiae deletion strains, locus YDL074C, strain BRE1, hits give low values
[7] = S. cerevisiae deletion strains, locus YDL101C, strain DUN1, hits give low values
[8] = S. cerevisiae deletion strains, locus YDL134C, strain PPH21, hits give low values
[9] = S. cerevisiae deletion strains, locus YDL185W, strain tfp1, hits give low values
[10] = S. cerevisiae deletion strains, locus YDL192W, strain arf1, hits give low values
[11] = S. cerevisiae deletion strains, locus YDR101C, strain arx1, hits give low values
[12] = S. cerevisiae deletion strains, locus YDR150W, strain NUM1, hits give low values
[13] = S. cerevisiae deletion strains, locus YDR162C, strain NBP2, hits give low values
[14] = S. cerevisiae deletion strains, locus YDR318W, strain mcm21, hits give low values
[15] = S. cerevisiae deletion strains, locus YDR388W, hits give low values
[16] = S. cerevisiae deletion strains, locus YDR502C, strain sam2, hits give low values
[17] = S. cerevisiae deletion strains, locus YEL061C, strain CIN8, hits give low values
[18] = S. cerevisiae deletion strains, locus YER110C, hits give low values
[19] = S. cerevisiae deletion strains, locus YER155C, strain BEM2, hits give low values
[20] = S. cerevisiae deletion strains, locus YER167W, strain BCK2, hits give low values
[21] = S. cerevisiae deletion strains, locus YGL078C, strain dbp3, hits give low values
[22] = S. cerevisiae deletion strains, locus YGL086W, strain mad1, hits give low values
[23] = S. cerevisiae deletion strains, locus YGL248W, strain PDE1, hits give low values
[24] = S. cerevisiae deletion strains, locus YGR078C, strain PAC10, hits give low values
[25] = S. cerevisiae deletion strains, locus YGR135W, strain pre9, hits give low values
[26] = S. cerevisiae deletion strains, locus YGR229C, strain SMI1, hits give low values
[27] = S. cerevisiae deletion strains, locus YGR252W, strain gcn5, hits give low values
[28] = S. cerevisiae deletion strains, locus YHR030C, strain SLT2, hits give low values
[29] = S. cerevisiae deletion strains, locus YHR079C, strain IRE1 (second series), hits give low values
[30] = S. cerevisiae deletion strains, locus YHR079C, strain IRE1, hits give low values
[31] = S. cerevisiae deletion strains, locus YHR094C, strain hxt1, hits give low values
[32] = S. cerevisiae deletion strains, locus YHR129C, strain ARP1, hits give low values
[33] = S. cerevisiae deletion strains, locus YHR200W, strain rpn10, hits give low values
[34] = S. cerevisiae deletion strains, locus YIL066C, strain RNR3, hits give low values
[35] = S. cerevisiae deletion strains, locus YIL073C, strain SPO22, hits give low values
[36] = S. cerevisiae deletion strains, locus YIL125W, strain kgd1, hits give low values
[37] = S. cerevisiae deletion strains, locus YIR030C, strain dcg1, hits give low values
[38] = S. cerevisiae deletion strains, locus YJL095W, strain BCK1, hits give low values
[39] = S. cerevisiae deletion strains, locus YJL134W, strain LCB3, hits give low values
[40] = S. cerevisiae deletion strains, locus YJL168C, strain set2, hits give low values
[41] = S. cerevisiae deletion strains, locus YJL187C, strain SWE1 (second series), hits give low values
[42] = S. cerevisiae deletion strains, locus YJR043C, strain POL32, hits give low values
[43] = S. cerevisiae deletion strains, locus YJR066W, strain TOR1, hits give low values
[44] = S. cerevisiae deletion strains, locus YJR075W, strain HOC1, hits give low values
[45] = S. cerevisiae deletion strains, locus YKL009W, strain mrt4, hits give low values
[46] = S. cerevisiae deletion strains, locus YKL068W, hits give low values
[47] = S. cerevisiae deletion strains, locus YKL085W, strain MDH1 (second series), hits give low values
[48] = S. cerevisiae deletion strains, locus YKL085W, strain MDH1, hits give low values
[49] = S. cerevisiae deletion strains, locus YKL190W, strain CNB1, hits give low values
[50] = S. cerevisiae deletion strains, locus YKR001C, strain vps1, hits give low values
[51] = S. cerevisiae deletion strains, locus YLR039C, strain RIC1, hits give low values
[52] = S. cerevisiae deletion strains, locus YLR058C, strain SHM2, hits give low values
[53] = S. cerevisiae deletion strains, locus YLR102C, strain apc9, hits give low values
[54] = S. cerevisiae deletion strains, locus YLR113W, strain HOG1, hits give low values
[55] = S. cerevisiae deletion strains, locus YLR262C, strain YPT6, hits give low values
[56] = S. cerevisiae deletion strains, locus YLR268W, strain sec22, hits give low values
[57] = S. cerevisiae deletion strains, locus YLR330W, strain CHS5, hits give low values
[58] = S. cerevisiae deletion strains, locus YLR342W, strain FKS1 (second series), hits give low values
[59] = S. cerevisiae deletion strains, locus YLR371W, strain rom2, hits give low values
[60] = S. cerevisiae deletion strains, locus YLR418C, strain cdc73, hits give low values
[61] = S. cerevisiae deletion strains, locus YML016C, strain PPZ1, hits give low values
[62] = S. cerevisiae deletion strains, locus YML032C, strain rad52, hits give low values
[63] = S. cerevisiae deletion strains, locus YML124C, strain tub3, hits give low values
[64] = S. cerevisiae deletion strains, locus YMR078C, strain ctf18, hits give low values
[65] = S. cerevisiae deletion strains, locus YMR223W, strain ubp8, hits give low values
[66] = S. cerevisiae deletion strains, locus YMR263W, strain SAP30, hits give low values
[67] = S. cerevisiae deletion strains, locus YMR307W, strain GAS1, hits give low values
[68] = S. cerevisiae deletion strains, locus YNL067W, strain RPL9B, hits give low values
[69] = S. cerevisiae deletion strains, locus YNL128W, strain TEP1, hits give low values
[70] = S. cerevisiae deletion strains, locus YNL153C, strain GIM3, hits give low values
[71] = S. cerevisiae deletion strains, locus YNL183C, strain NPR1, hits give low values
[72] = S. cerevisiae deletion strains, locus YNL233W, strain BNI4, hits give low values
[73] = S. cerevisiae deletion strains, locus YNL250W, strain rad50, hits give low values
[74] = S. cerevisiae deletion strains, locus YNL271C, strain bni1, hits give low values
[75] = S. cerevisiae deletion strains, locus YNL298W, strain CLA4, hits give low values
[76] = S. cerevisiae deletion strains, locus YNL307C, strain MCK1, hits give low values
[77] = S. cerevisiae deletion strains, locus YNL322C, strain KRE1, hits give low values
[78] = S. cerevisiae deletion strains, locus YNR052C, strain pop2, hits give low values
[79] = S. cerevisiae deletion strains, locus YOL006C, strain TOP1, hits give low values
[80] = S. cerevisiae deletion strains, locus YOL012C, strain htz1
[81] = S. cerevisiae deletion strains, locus YOL147C, strain pex11, hits give low values
[82] = S. cerevisiae deletion strains, locus YOR061W, strain CKA2, hits give low values
[83] = S. cerevisiae deletion strains, locus YOR069W, strain VPS5, hits give low values
[84] = S. cerevisiae deletion strains, locus YOR136W, strain idh2, hits give low values
[85] = S. cerevisiae deletion strains, locus YOR144C, strain elg1, hits give low values
[86] = S. cerevisiae deletion strains, locus YOR184W, strain ser1, hits give low values
[87] = S. cerevisiae deletion strains, locus YOR231W, strain MKK1, hits give low values
[88] = S. cerevisiae deletion strains, locus YOR316C, strain cot1, hits give low values
[89] = S. cerevisiae deletion strains, locus YPL055C, strain LGE1, hits give low values
[90] = S. cerevisiae deletion strains, locus YPL241C, strain CIN2, hits give low values
[91] = S. cerevisiae deletion strains, locus YPL256C, strain CLN2, hits give low values
[92] = S. cerevisiae deletion strains, locus YPR119W, strain clb2, hits give low values
[93] = S. cerevisiae deletion strains, locus YPR141C, strain kar3, hits give low values
[94] = S. cerevisiae deletion strains, locus YPR163C, strain tif3, hits give low values
[95] = S. cerevisiae deletion strains, locus YPR167C, strain met16, hits give low values
[96] = S. cerevisiae deletion strains, strain wtn01, hits give low values
[97] = S. cerevisiae strains, strain wild type, hits give low values

Measured: normalized growth

Cc1c(NC(C)C)c(=O)n(-c2ccccc2)n1C
inactive: [1] 1 | [2] 0.994 | [3] 0.989 | [4] 0.983 | [5] 1.02 | [6] 0.987 | [7] 0.985 | [8] 0.996 | [9] 0.984 | [10] 0.995 | [11] 0.984 | [12] 1 | [13] 1.01 | [14] 0.98 | [15] 0.974 | [16] 1 | [17] 1 | [18] 0.984 | [19] 0.99 | [20] 1 | [21] 0.995 | [22] 1 | [23] 1 | [24] 0.987 | [25] 0.983 | [26] 0.998 | [27] 1.09 | [28] 0.998 and 1.03 | [29] 0.98 | [30] 1.03 | [31] 0.98 | [32] 0.991 | [33] 0.981 | [34] 0.998 | [35] 1 | [36] 0.99 | [37] 0.986 | [38] 0.99 and 1.03 | [39] 0.998 | [40] 0.98 | [41] 0.984 | [42] 1 | [43] 0.962 | [44] 0.994 | [45] 0.999 | [46] 0.989 | [47] 1 | [48] 1 | [49] 1 | [50] 0.992 | [51] 1.05 | [52] 0.988 | [53] 0.98 | [54] 1.05 | [55] 1.01 | [56] 0.925 | [57] 1.01 | [58] 1.04 | [59] 0.974 | [60] 0.957 | [61] 0.988 | [62] 0.964 | [63] 0.985 | [64] 0.989 | [65] 1.01 | [66] 1 | [67] 0.978 | [68] 0.986 | [69] 1 | [70] 0.986 | [71] 0.974 | [72] 0.986 | [73] 0.977 | [74] 0.986 | [75] 0.971 | [76] 0.982 | [77] 0.993 | [78] 0.991 | [79] 0.927 | [80] 1.17 | [81] 0.991 | [82] 0.997 | [83] 0.988 | [84] 0.971 | [85] 0.97 | [86] 0.985 | [87] 1.04 | [88] 0.982 | [89] 1.01 | [90] 1 | [91] 1.09 | [92] 0.982 | [93] 0.975 | [94] 0.982 | [95] 0.971 | [96] 0.971 | [97] 0.995

NC(N)=NC(N)=NCCc1ccccc1
inactive: [28] 0.956 | [30] 0.96 | [38] 0.961 | [43] 0.953 | [54] 0.965 | [71] 0.916 | [87] 0.975 | [91] 0.934

CC(C)N=C(N)N=C(N)Nc1ccc(Cl)cc1
inactive: [1] 1.02 | [2] 1.02 | [3] 1.01 | [4] 1.02 | [5] 1.01 | [6] 1.02 | [7] 1.01 | [8] 1.01 | [9] 1.01 | [10] 1.01 | [11] 1.01 | [12] 1.02 | [13] 1.01 | [14] 1.02 | [15] 1.02 | [16] 1.01 | [17] 1 | [18] 1.02 | [19] 1.01 | [20] 1.02 | [21] 1.01 | [22] 1.01 | [23] 1.02 | [24] 1.01 | [25] 1 | [26] 1.01 | [27] 0.986 | [28] 1.01 and 1.03 | [29] 1.02 | [30] 1 | [31] 1.01 | [32] 1 | [33] 1.02 | [34] 1.01 | [35] 1.07 | [36] 1.01 | [37] 1.02 | [38] 1.02 and 0.993 | [39] 1.01 | [40] 1.02 | [41] 1.01 | [42] 1.02 | [43] 0.987 | [44] 1.02 | [45] 1.01 | [46] 1.01 | [47] 1.02 | [48] 1.02 | [49] 1.01 | [50] 1.02 | [51] 1.05 | [52] 1.02 | [53] 1.02 | [54] 0.951 | [55] 1.04 | [56] 1.03 | [57] 1.01 | [58] 1.02 | [59] 1.03 | [60] 1.02 | [61] 1.01 | [62] 1.02 | [63] 1.01 | [64] 1.02 | [65] 1.01 | [66] 1.01 | [67] 1.04 | [68] 1.01 | [69] 1.01 | [70] 1.01 | [71] 0.968 | [72] 1.01 | [73] 1.01 | [74] 1.01 | [75] 1.01 | [76] 1.02 | [77] 1.01 | [78] 1.01 | [79] 1.02 | [80] 1.92 | [81] 1.01 | [82] 1.01 | [83] 1.01 | [84] 1.02 | [85] 1.02 | [86] 1.01 | [87] 1.01 | [88] 1.02 | [89] 1.03 | [90] 1.01 | [91] 1.04 | [92] 1.01 | [93] 1.02 | [94] 1.02 | [95] 1.02 | [96] 1.01 | [97] 1.01
